Active and inactive are the calls of the source. The calls were made as follows: active = hit-call score of the fitted dose curve at least 0.9, where 1 is the maximum; inactive = score below 0.9.
Experiment: CCTE_Simmons_MITO_max_resp_rate: CCTE's HepG2 Seahorse XF Respirometric Screening Assay at Maximal Respiratory State [uncoupled], Simmons Lab (AID 2284002)
Conditions: actives raise or lower the signal
Experimental: CCTE_Simmons_MITO is cell-based, respirometric assay using HepG2 cells and a Seahorse XF Analyzer to measure oxygen consumption rates over four temporal phases spanning a total of 72 minutes: pre-injection (pre-treatment), basal (following test compound injection), maximal (following FCCP uncoupler injection), and inhibited (following rotenone/antimycin A injection)CCTE_Simmons_MITO_max_resp_rate is one of 4 assay components calculated from the CCTE_Simmons_MITO assay. It is designed to make measurements of maximal respiration using a form of respirometric reporter, as detected with […] signals by Seahorse XF96 technology. Data from the assay component CCTE_Simmons_MITO_max_resp_rate was analyzed at the endpoint, CCTE_Simmons_MITO_max_resp_rate_OCR, with bidirectional fitting relative to DMSO as the negative control and baseline of activity. Using a type of respirometric reporter, measures of maximal respiration for gain or loss-of-signal activity can be used to understand cellular oxygen consumption as it relates to cellular respiration. To generalize the intended target to other relatable targets, this assay endpoint is annotated to the mitochondria intended target family, where the subfamily is respiration.
Test chemicals were administered as a titrated series of 7 concentrations from 125 nM up to 100 uM [final] prior to kinetic endpoint detection at 6 minute intervals [3 min mix followed by 3 minutes measure] for 72 minutes. Three biological replicates of technical singles were run for every chemical concentration tested. Dimethylsulfoxide [DMSO] was used as the vehicle control. The electron transport chain inhibitor fenpyroximate was used as the positive control for decreased basal respiration and was administered as a titrated series of 6 concentrations from 250 nM up to 2.75 uM [final] with technical triplicates for the top concentration only. The uncoupler 2,4-dintirophenol was used as the positive control for increased basal respiration and was administered as a titrated series of 6 concentrations from 938 nM up to 40 uM [final] with technical triplicates for the top concentration only. A Seahorse XF Analzyer is required to measure the response.

SMILES | outcome | AC50
O=C(O)C(F)(F)C(F)(F)C(F)(F)C(F)(F)C(F)(F)C(F)(F)C(F)(F)C(F)(F)C(F)(F)C(F)(F)F | inactive | –
CCOP(=S)(OCC)Oc1nc(Cl)c(Cl)cc1Cl | inactive | –
CC(C)(c1ccccc1)c1ccc(O)c(C(C)(C)c2ccccc2)c1 | – | 50 µM (active)
COc1cc(-c2ccc(N)c(OC)c2)ccc1N | inactive | –
CC(=O)[O][Hg][c]1ccccc1 | – | 13.1 µM (active)
CCC(C)(C)c1ccc(O)c(C(C)(C)CC)c1 | – | 78.2 µM (active)
O=C1C2(Cl)C3(Cl)C4(Cl)C(Cl)(Cl)C5(Cl)C3(Cl)C1(Cl)C5(Cl)C24Cl (stereo not drawn) | – | 35.8 µM (active)
O=C(Nc1ccc2[nH]ccc2c1)c1cc2cc(F)ccc2n1Cc1cccc(F)c1 | inactive | –
CC(C)(C)CC(C)(C)c1ccc(O)cc1 | – | 27.7 µM (active)
CCCCCCCCc1ccc(O)cc1 | – | 39.5 µM (active)
O=[N+]([O-])c1ccc(O)c([N+](=O)[O-])c1 | inactive | –
C=C(C)C(=O)[O][Sn]([CH2]CCC)([CH2]CCC)[CH2]CCC | – | 5.4 µM (active)
C[C@]12CCC(=O)C[C@@H]1CC[C@@H]1[C@@H]2CC[C@]2(C)[C@@H](O)CC[C@@H]12 | inactive | –

From PubChem BioAssay (EPA / NIEHS)
